Reference: PubChem BioAssay (NCATS)
Activity calls are given as the source filed them. The rule behind the calls is not given here.

tested on: HIV-1 nucleocapsid protein NCp7 (binding to TG oligonucleotide); experiment: HIV Nucleocapsid (AID 346); conditions: HIV-1 NC / fluorescein-TGTGTGTG probe, fluorescence polarization;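 note: potency is for inhibitors that block NC binding and lower polarization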
Summary of the method: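 10 nM TG4xF probe with 100 nM nucleocapsid protein in high-salt Hepes pH 7.5 (250mM NaCl) containing 1uM ZnCl2 and reducing agents. Compound inhibition of binding was read as fluorescein polarization after 1 hr at room temperature.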
Potency is the fitted concentration of half-maximal effect.

| SMILES | Potency |
| --- | --- |
| COCCn1c(=O)c(-c2ccc(Cl)cc2)nc2cnc(N(C)C)nc21 | > 20 µM (inactive) |
| FC(F)(F)c1ccccc1-c1nccc(NCc2cccs2)n1 | > 20 µM (inactive) |
| N#Cc1ccc(CN2CCC3(CC2)CCN(C(=O)c2cnccn2)CC3)cc1 | > 20 µM (inactive) |
| Cn1cccc1C(=O)N1CCC2(CC1)CCN(c1ccccc1)CC2 | > 20 µM (inactive) |
| O=C(c1ccncc1)N1CCC[C@@]2(CCN(Cc3ccccc3)C2)C1 | > 20 µM (inactive) |
| Cc1ccccc1-c1ccc2ncnc(NCc3cccnc3)c2c1 | > 20 µM (inactive) |
| COc1ccc(-n2c(=O)c(-c3cccs3)nc3cnc(Nc4ccccc4)nc32)cc1 | 4.01 µM (active) |
| O=c1cnc2cnc(Nc3ccccc3)nc2n1Cc1ccc(F)cc1 | > 20 µM (inactive) |
| CCNc1ncc2nc(C)c(=O)n(-c3ccc(OC)cc3)c2n1 | > 20 µM (inactive) |
| O=C(Nc1cccc(F)c1)N1CCCC2(CCN(C(=O)c3ccco3)CC2)C1 | > 20 µM (inactive) |
| CN1CCN(c2ncc3nc(CCc4ccccc4)c(=O)n(Cc4ccc(F)cc4)c3n2)CC1 | > 20 µM (inactive) |
| FC(F)(F)c1ccccc1-c1nc(-n2ccnc2)c2ccccc2n1 | > 20 µM (inactive) |
| COCCn1c(=O)c(-c2cccc(C#N)c2)nc2cnc(Oc3ccccc3)nc21 | > 20 µM (inactive) |
| Cc1ccccc1-c1nc(N(C)Cc2ccco2)c2ccccc2n1 | > 20 µM (inactive) |
| CN(C)c1ccc(-c2nc(NCCN3CCOCC3)c3ccccc3n2)cc1 | > 20 µM (inactive) |
| CN1CCN(c2ncnc3ccc(-c4ccoc4)cc23)CC1 | > 20 µM (inactive) |
| O=C(c1cnccn1)N1CCC2(CCCN(c3ncccn3)C2)CC1 | > 20 µM (inactive) |
| O=C(c1cc(C(F)(F)F)cc(C(F)(F)F)c1)N1CCC2(CCCN(c3ccncc3)C2)CC1 | > 20 µM (inactive) |
| O=C(c1ccncc1)N1CCC2(CCN(Cc3nccs3)CC2)CC1 | > 20 µM (inactive) |
| COc1ncc2nc(-c3ccccc3)c(=O)n(C)c2n1 | > 20 µM (inactive) |

| SMILES | Potency |
| --- | --- |
| CN1CCN(c2ncncc2-c2ccc(C(=O)N(C)C)cc2)CC1 | > 20 µM (inactive) |
| COc1cccc(Cn2c(=O)c(-c3cccc(Cl)c3)nc3cncnc32)c1 | > 20 µM (inactive) |
| COc1ccc(CNc2ncncc2-c2c(C)noc2C)c(OC)c1 | > 20 µM (inactive) |
| COc1ccc(C(=O)N2CCC3(CCN(Cc4nccs4)CC3)CC2)cc1 | > 20 µM (inactive) |
| COc1cccc(-c2ccc3ncnc(NCc4ccc(OC)cc4OC)c3c2)c1 | > 20 µM (inactive) |
| O=C(c1ccncc1)N1CCC2(CC1)CN(C(c1ccccc1)c1ccccc1)C2 | > 20 µM (inactive) |
| O=c1c(-c2cc(F)cc(F)c2)nc2cnc(N3CCNCC3)nc2n1-c1ccccc1 | > 20 µM (inactive) |
| COc1ccc(NC(=O)N2CCC3(CC2)CCN(S(=O)(=O)c2ccccc2)CC3)cc1 | > 20 µM (inactive) |
| c1ccc2c(Nc3ccncc3)nc(-c3ccoc3)nc2c1 | > 20 µM (inactive) |
| COc1ccc(-n2c(=O)c(-c3cccs3)nc3cncnc32)cc1 | > 20 µM (inactive) |
| COCC(=O)N1CCC2(CCCN(c3ccccn3)C2)CC1 | > 20 µM (inactive) |
| CS(=O)(=O)N1CCC2(CCCN(c3ncccn3)C2)CC1 | > 20 µM (inactive) |
| COc1cccc(Nc2ncc3nc(-c4ccccc4)c(=O)n(C[C@H]4CCCO4)c3n2)c1 | > 20 µM (inactive) |
| c1csc(CNc2cc(-c3ccoc3)ncn2)c1 | > 20 µM (inactive) |
| CCNc1ncc2nc(-c3ccc(Cl)cc3)c(=O)n(Cc3cccc(OC)c3)c2n1 | 14.6 µM (inactive) |
| c1nc(NC2CCNCC2)c2cc(-c3ccoc3)ccc2n1 | > 20 µM (inactive) |
| Cc1ccccc1-c1ccc2ncnc(N3CCN(C)CC3)c2c1 | > 20 µM (inactive) |
| O=C(c1cnccn1)N1CCC2(CC1)CCN(c1ccccc1)CC2 | > 20 µM (inactive) |
| N#Cc1cccc(-c2ccc3ncnc(N4CCNCC4)c3c2)c1 | > 20 µM (inactive) |
| COCCn1c(=O)c(C)nc2cnc(N(C)C)nc21 | > 20 µM (inactive) |
